Screening data as filed in PubChem BioAssay.
CF NFkB block = inhibitors of cystic fibrosis induced NF-kB; KKLEB NF-kB-GFP reporter, PAF-induced, GFP fluorescence overnight; 360,000 compounds, 0.86% hits; inhibition, % at 5 µM;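 active means at least 50% inhibition at 5 µM, scaled per plate between neutral and stimulator controls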;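 further: PAF is a Pseudomonas aeruginosa culture filtrate used as stimulus; plate controls were PAF-stimulated DMSO wells for no effect and unstimulated DMSO wells for full effect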
TRAIL sens C8 = caspase-8 TRAIL sensitization | inhibition (viability loss, TRAIL sensitization), % at 10 µM | NB7+C8 cells + TRAIL, ATPlite viability luminescence | 360,000 compounds, 1% hits;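 active means compounds causing at least 50% loss of cell viability in the single-dose screen, relative to plate controls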
PPC-1+TRAIL kill = compounds killing PPC-1 cancer cells with TRAIL present (potentiator screen, no TRAIL-free arm) | cell killing (% activity), % at 4 µM or 5 µM | AID 1443 | 220,000 compounds, 0.41% hits | PPC-1 cells + TRAIL, ATPLite viability luminescence;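 active means cell killing above 50% in the first pass at 4 µM, then a duplicate retest at 5 µM averaging 50% or more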;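 further: plate controls were cells with TRAIL plus DMSO for no effect and medium-only wells lacking cells for full effect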
hiPSC survival = enhancers of human iPSC single-cell survival | hiPSC single-cell survival, ATPlite luminescence; 100% = ROCK inhibitor wells, 0% = DMSO | survival enhancement, % at 20 µM | 360,000 compounds, 0.044% hits; in the data active means survival enhancement above about 18%;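 further: cells exposed to compounds for 16 hours before the ATP read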
KKLEB tox = reduces viability of KKLEB cystic fibrosis airway cells; 360,000 compounds, 0.36% hits; activity change (cytotoxicity), % at 5 µM; KKLEB CF airway cells viability, ATPlite luminescence, overnight; stronger effect = lower value; cells stimulated with P. aeruginosa culture filtrate;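 active means corrected activity change at or below -50% at 5 µM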
HIF-2a inh = inhibitors of HIF-2a. 786-0 RCC cells HIF-2a reporter, luciferase luminescence, overnight. inhibition, % at 18.8 µM. 360,000 compounds, 0.72% hits;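 active means inhibition of the luminescence signal of 40% or more relative to plate controls, in a single-dose primary screen at 18.75 µM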
CF NFkB inh conf = CF NF-kB inhibition confirmation, single concentration; shares compounds with CF NFkB block; KKLEB CF airway cells, PAF-induced NF-kB-GFP fluorescence, overnight; inhibition, % at 5 µM; 1,300 compounds, 64% hits; in the data active means inhibition above about 40%;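 further: stimulus PAF is a Pseudomonas aeruginosa filtrate and not platelet activating factor; plate controls were DMSO wells with stimulus for no effect and unstimulated DMSO wells for full effect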
Starred values were filed as active, the others as inactive; / = not tested or not shown; ! = not confirmed by another sample. Compounds with a hit are over-represented: about 2.2% of the library has one in this group of screens.

SMILES	CF NFkB block	TRAIL sens C8	PPC-1+TRAIL kill	hiPSC survival	KKLEB tox	HIF-2a inh	CF NFkB inh conf
O=C(Cc1ccccc1)NCC(=O)N1CCN(c2ccc(F)cc2)CC1	18	9	/	-3	16	6	/
COc1ccc(S(=O)(=O)Nc2cc3c(cc2C(C)=O)OCO3)cc1	16	-20	/	-1	-5	19	/
CCCc1nc2ccc(C(=O)OC)cn2c1Cc1cccc(F)c1	-5	-5	/	1	-17	-23	/
CCC(CO)Oc1cc(NCc2ccc(C(C)(C)C)cc2)c2ncn(C(C)C)c2c1 (configuration not stated)	51*	14	/	-1	1	20	29
COc1ccc(C(=O)CCN2CCCCCC2)cc1	7	-7	5	-1	8	9	/
COc1cc2cc(CCOC(=O)c3ccc(C#N)cc3)oc(=O)c2cc1OC	-18	-7	/	-3	-9	6	/
CC1(C)C(c2ccco2)=[N+]([O-])C2(CCCCC2=O)N1O (configuration not stated)	8	-7	33	1	8	-5	/
COc1ccc(Br)c(C(=O)Nc2nc3ccccc3[nH]2)c1	-22	-5	/	1	1	-127	/
COc1ccccc1Cc1c(-c2ccc(F)cc2)nc2c(C)cc(Br)cn12	60*	-1	/	2	4	-52	16
O=[N+]([O-])c1ccc(NC(=S)NCCc2ccc(F)cc2)cc1	50*	22	12	-2	-48	-84	66*
CCCCCCCCCCCCCCCC(O)C(N)CO (configuration not stated)	61*	24	15	-6	0	5	15
Cc1ccc(SCc2cn3ccccc3n2)cc1	-21	21	23	0	-1	-266	/
COc1ccc(-c2cc(=O)oc3cc(O)ccc23)cc1	82*	12	/	3	-4	-4	86*
CCN(CC(=O)Nc1ccccc1C(F)(F)F)C(=O)C1CC(=O)N(Cc2ccccc2)C1 (configuration not stated)	-15	8	/	0	-2	20	/
Cc1ccc(S(=O)(=O)NCCC(=O)OCc2ccc([N+](=O)[O-])cc2)cc1C	9	17	/	0	2	-8	/
O=C(CCCc1ccccc1)NCCc1ccccc1	10	-14	/	-1	-14	-143	/
Cc1ccc(C2(C)NC(=O)N(CC(=O)NNC(=O)c3cc(C)oc3C)C2=O)cc1 (configuration not stated)	-6	-25	/	0	-13	3	/
Cc1cccc(N2CCN(C(=O)CCn3c(=S)[nH]c4cc5c(cc4c3=O)OCO5)CC2C)c1 (configuration not stated)	69*	16	14	9	1	-8	101*
Cc1ccccc1C(=O)N1CCN(c2ccc(NC(=O)CSc3ccc(Cl)cc3)cc2)CC1	61*	29	8	1	-10	15	71*
Nc1cccc2[nH]c(=O)c3ccccc3c12	1	9	/	-2	3	-5	/
C#Cc1cccc(Nc2nc(NC(C)C)nc3ccsc23)c1	50*	25	/	-3	-20	22	36
CNc1cncc(-c2ccc(OC)c(OC)c2)n1	56*	22	/	1	-10	9	39
Cc1ccc(NC(=O)c2ccc(NCCCN3CCOCC3)c([N+](=O)[O-])c2)cc1Cl	5	15	21	0	-3	-7	/
COc1ccc(C(=O)Nc2cccc(NC(=O)c3ccc(OC)c(OC)c3)n2)cc1OC	84*	24	/	-1	0	-85	62*
CS(=O)(=O)c1ccc(C(=O)OCC(=O)Nc2cccnc2Cl)cc1[N+](=O)[O-]	90*	3	/	-2	-31	-1	40
SMILES	CF NFkB block	TRAIL sens C8	PPC-1+TRAIL kill	hiPSC survival	KKLEB tox	HIF-2a inh	CF NFkB inh conf
COc1ccc(NC(=O)C2CCN(C(=O)[C@@H]3Cc4ccccc4CN3C(=O)OC(C)(C)C)CC2)cc1	-6	6	/	0	7	-31	/
Nc1cnn(Cc2ccccc2F)c1	-15	-3	-3	1	1	-2	/
CS(=O)(=O)c1ccc(C(=O)OCc2nnc(-c3ccccc3)o2)cc1[N+](=O)[O-]	76*	1	28	0	-28	21	36
COc1ccc(NC(=O)C2C3C=CC(C3)C2C(=O)O)cc1 (configuration not stated)	1	-2	-4	-1	0	4	/
CCOc1cccc2sc(NC(=O)CCS(=O)(=O)c3ccccc3)nc12	59*	17	/	0	-19	-57	26
Cc1cccc(NC(=O)c2ccc([N+](=O)[O-])o2)n1	61*	3	-18	-4	-25	-3	8
Cc1[nH]nc2c1-c1nc3ccccc3nc1C(C)(C)C2	51*	20	14	-2	-14	23	54*
O=C(NC(=S)Nc1cccc2[nH]ncc12)c1ccccc1	62*	-12	26	0	9	-222	21
Cc1ccc([C@@H]2CC=C(C(=O)O)[C@H](c3ccc(C(C)(C)C)cc3)N2S(=O)(=O)c2ccc(C)cc2)cc1	51*	13	/	4	0	3	22
Cc1c(S(=O)(=O)N2CCCCC2)c(=O)n(C)c(=O)n1C	14	2	/	1	4	6	/
O=C1CN(C(=O)CN2CCN(S(=O)(=O)c3ccccc3)CC2)c2ccccc2N1	-5	2	/	-1	4	3	/
CC1(C)CC(=O)C(C2C3=C(CC(C)(C)CC3=O)Oc3c(Br)cc(Br)cc32)=C(O)C1 (configuration not stated)	56*	2	/	-1	-6	-4	57*
O=C(C=Cc1ccccc1O)c1ccccc1O	71*	12	/	-4	-45	-5	13
COc1cc(OC)cc(-c2c(C#Cc3ccsc3)c3cc(-c4cccc5[nH]cc(C=O)c45)ccc3n2C)c1	73*	12	/	2	-14	-42	-33
COc1ccc(Cn2c(C)nc3ccc([N+](=O)[O-])cc3c2=O)cc1	27	-1	/	2	-4	6	/
